# Shown is part of a subset that was picked to be rich in hits.
# D1 mod: D1 CRE-luciferase signal change, two-sided – cell-based, HEK293 D1, dopamine EC30, D1 allosteric modulator project, primary screen; dopamine EC30 potentiation; actives deviate in either direction; B-score at 10 µM; 58,000 compounds, 5.9% hits;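 active means luminescence count or its row- and column-corrected plate score outside the 99.7% band of the plate's sample wells, on either side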
# FAK blocker: FAK kinase inhibitors, primary screen, biochemical. biochemical FAK kinase activity assay. inhibition, %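 (tested at 7 µM)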. 97,000 compounds, 0.84% hits; in the data active means inhibition above about 19%;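 further: 0% = DMSO and 100% = reference compound high control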
# Target sequence (Q05397 whole entry, looked up): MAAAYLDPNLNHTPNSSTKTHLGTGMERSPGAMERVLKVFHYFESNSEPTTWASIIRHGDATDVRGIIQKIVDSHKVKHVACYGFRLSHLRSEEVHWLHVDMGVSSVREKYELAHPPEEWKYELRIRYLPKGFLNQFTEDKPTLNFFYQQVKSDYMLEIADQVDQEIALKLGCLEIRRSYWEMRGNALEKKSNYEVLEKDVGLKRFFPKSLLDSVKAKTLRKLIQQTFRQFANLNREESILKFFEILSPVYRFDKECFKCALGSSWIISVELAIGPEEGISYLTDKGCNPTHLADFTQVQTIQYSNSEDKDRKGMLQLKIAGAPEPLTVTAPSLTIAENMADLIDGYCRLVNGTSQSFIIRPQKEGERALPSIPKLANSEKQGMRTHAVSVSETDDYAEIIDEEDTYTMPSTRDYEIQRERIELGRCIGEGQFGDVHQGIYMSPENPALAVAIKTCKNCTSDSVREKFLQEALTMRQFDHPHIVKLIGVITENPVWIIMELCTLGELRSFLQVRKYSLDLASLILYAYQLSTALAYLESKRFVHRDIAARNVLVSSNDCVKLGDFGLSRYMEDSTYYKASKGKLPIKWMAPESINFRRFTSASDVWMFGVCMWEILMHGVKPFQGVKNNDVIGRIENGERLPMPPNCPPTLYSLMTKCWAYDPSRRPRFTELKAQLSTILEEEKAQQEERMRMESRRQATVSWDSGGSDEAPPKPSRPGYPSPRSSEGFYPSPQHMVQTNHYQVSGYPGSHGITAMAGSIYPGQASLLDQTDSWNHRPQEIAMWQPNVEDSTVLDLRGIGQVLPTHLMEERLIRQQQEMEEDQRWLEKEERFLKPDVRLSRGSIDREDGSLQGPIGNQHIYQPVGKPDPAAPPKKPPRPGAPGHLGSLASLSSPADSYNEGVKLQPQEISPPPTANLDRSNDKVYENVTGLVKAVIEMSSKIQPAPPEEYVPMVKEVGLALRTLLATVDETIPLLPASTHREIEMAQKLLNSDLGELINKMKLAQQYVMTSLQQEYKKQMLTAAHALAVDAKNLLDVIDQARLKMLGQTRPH
# DAT uptake mod: changed hDAT dopamine uptake under cocaine IC80, either direction, primary screen, cocaine antagonist project, cell-based, LLC-PK1 hDAT, [14C]-dopamine uptake, MLSMR; 110,000 compounds, 1.3% hits; B-score at 10 µM; Sodium-dependent dopamine transporter (Homo sapiens), Q01959; LLC-PK1 hDAT cells, [14C]-dopamine uptake with cocaine IC80; actives deviate in either direction;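 active means Z score or B-score, a plate-position-corrected score, falls beyond the plate's 99.7% confidence bounds, in either direction; inactive means both scores lie inside the 99.7% bounds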;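 further: scored against the spread of the other compound wells on the same plate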
# CD11b adhes inh: inhibitors of CD11b/CD18 adhesion to fibrinogen, primary screen, K562 cells, luminescence | Integrin beta-2 (Homo sapiens) + Integrin alpha-M (Homo sapiens), P05107+P11215 | ATPlite luminescence; Mn2+ added to activate the integrin | inhibition, % at 10 µM | 93,000 compounds, 0.54% hits;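 active means primary inhibition of 50% or more at 10 µM, then 40% or more on retest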
# CD11b adhes enh: enhancers of CD11b/CD18 adhesion to fibrinogen, primary screen, K562 cells, luminescence. ATPlite luminescence. activation, % at 10 µM. 93,000 compounds, 0.07% hits;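 active means 10 µM primary screen giving 50% or more activity, confirmed by 40% or more on retest at that dose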
# PTK2B oligo ant: antagonists of Pyk2 self-association, primary screen, Q293 cells, FERM NanoBiT luminescence, HTS; Protein-tyrosine kinase 2-beta (Homo sapiens), Q14289; hits give low values; z-score (the deposit names both 25 µM and 10 µM); AID 1347419, 2020; 99,000 compounds, 0.83% hits;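 active means Z-score of -3 or lower, scaled per plate to the spread of control and sample wells; inactive means z-score above -3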;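 further: negative z-score means lost luminescence so less FERM oligomerization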
# Active calls of the source: *; nt = no result shown; ! = not confirmed by another sample.
SMILES,D1 mod,FAK blocker,DAT uptake mod,CD11b adhes inh,CD11b adhes enh,PTK2B oligo ant
N#Cc1c(NC(=O)Cn2cnc3ccccc3c2=O)oc(-c2ccccc2)c1-c1ccccc1,-4.7*,-4,-0.47,50,4,-1.8
COC(=O)c1cn(CC(=O)N2CCCCCC2)c2ccccc12,nt,0,0.039,13,0,0.49
O=S(=O)(c1ccccc1)c1nc(-c2ccco2)oc1NCc1cccnc1,4.9*,nt,0.088,-5,-2,-0.03
COc1ccc(-c2cn3c4c(sc3n2)CCCC4)cc1,-5*,1,1.8,55*,-4,-1.7
COc1cccc(C2c3c(-c4cc(Cl)c(C)cc4O)n[nH]c3C(=O)N2Cc2cccnc2)c1 (configuration not stated),nt,0,-1.1,45,2,-3.7*
Cc1ccc(-c2onc3ccc(C4(C)OCCO4)cc23)cc1,nt,0,-0.71,-4,-3,-0.2
COc1ccc(C(O)C(CC(=O)NCCCOC(C)C)C(=O)NCCCOC(C)C)cc1OC (configuration not stated),nt,nt,nt,19,2,nt
Cn1c(C(=O)NCCN2CCN(c3ccccc3F)CC2)cc2c(=O)n(C)c3ccccc3c21,-3.7*,nt,nt,1,-2,nt
CCN(CC(=O)N1CCN(C)CC1)S(=O)(=O)c1ccc(Cl)cc1,-0.082,-1,0.099,-6,0,1.8
Cc1ccccc1-n1nnnc1SC1CCOC1=O (configuration not stated),0.22,nt,0.16,3,-5,1.8
O=C(Nc1nncs1)c1ccc(S(=O)(=O)c2ccccc2)cc1,-0.47,-2,-8.7*,-18,2,0.49
Cc1ccc(N(CC2=NCCN2)c2cccc(O)c2)cc1,-2.3*!,-7,-0.2,nt,nt,nt
Cc1ccc(NC(=O)CN(C)C(=O)/C=C/c2cccs2)cc1,nt,nt,nt,1,0,nt
COc1ccc(NC(=O)c2cc3c(-c4ccc(OC)c(OC)c4)nn(C)c3s2)cc1OC,nt,-5,1.1,-27,6,-3*
CCOc1nc(Nc2ccc(OC)c(Cl)c2)nc(N2CCN(c3ccc(OC)cc3)CC2)n1,nt,3,-0.15,9,-2,-2.2
O=C(NC1CCCCC1)C(c1ccccc1)N(C(=O)c1cccs1)c1ccc2c(c1)OCO2 (configuration not stated),nt,-4,-1.2,5,-3,-1.9
O=c1nc2ccccc2c2n1CC(CN1CCN(c3ccccc3F)CC1)N2 (configuration not stated),nt,2,0.057,nt,nt,-0.56
O=c1cc(-c2ccccc2Cl)oc2c(NS(=O)(=O)c3cc(Cl)cc(Cl)c3O)ccc(O)c12,nt,nt,-6.3*,nt,nt,nt
CCn1c(-c2ccc(N(C)C)cc2)nc2ccccc21,-4.9*,15,-0.074,59*,-2,0.22
CCCCOC(=O)Nc1ccccc1C(=O)N1CCCC1,0.83,nt,nt,nt,nt,nt
CC1CCCCC1NS(=O)(=O)c1ccc(S(=O)(=O)NCc2ccncc2)cc1 (configuration not stated),-1.5,2,-0.031,16,-6,nt
COc1ccc(OC)c(CCNC(=O)Cn2sc3nc(C)cc(C)c3c2=O)c1,-0.046,0,0.23,52*,-7,nt
CCCCNC(=O)c1sc(=S)n(-c2ccccc2OC)c1N,nt,4,-0.48,-19,5,1.1
O=C(CN1CCN(S(=O)(=O)c2ccc(Br)cc2)CC1)Nc1ccccc1F,-0.02,nt,-1.5,-4,12,0.36
COc1ccc(NC(=O)c2oc3ccc(S(=O)(=O)N4CCC5(CC4)OCCO5)cc3c2C)cc1,-3.3*,nt,1,13,-1,-1.6
SMILES,D1 mod,FAK blocker,DAT uptake mod,CD11b adhes inh,CD11b adhes enh,PTK2B oligo ant
O=C(CCN1C(=O)COc2ccccc21)NCCCN1CCN(c2ccccc2F)CC1,-3.1*,-1,1.3,-15,0,-0.64
Cc1c(C(=O)NCCc2ccccc2)oc2ccc(S(=O)(=O)N3CCC4(CC3)OCCO4)cc12,nt,11,0.56,nt,nt,-0.41
c1ccc(Oc2cccc(OCCCCSc3ncccn3)c2)cc1,nt,0,-0.17,-4,1,-3.3*
C=C(c1ccc(O)cc1)c1ccc(O)cc1,-0.46,1,-0.13,10,1,-4.6*
C/C=C(/C(=C/C)c1ccc(O)cc1)c1ccc(O)cc1,2.3,nt,0.46,nt,nt,nt
N=c1cc(C2(O)CCCCC2)n2c(nc3ccccc32)s1,0.04,-1,-0.24,59*,-4,0.07
CCC(=O)n1nc(-c2ccccc2)nc1NCc1ccccc1,0.58,2,-0.24,-21,-3,0.28
COC(=O)c1c(NC(=O)c2ccco2)sc(C)c1C,0.47,0,-0.063,-8,1,-0.94
Cc1onc(-c2ccccc2)c1C(=O)Nc1nc2c(s1)C(=O)CC(C)(C)C2,nt,9,0.54,-18,7,-3.8*
CC(C)Nc1cc(N2CCCC2)ccc1[N+](=O)[O-],nt,-5,-0.081,6,-1,-3*
CCOc1ccc(CCNC(=O)CCn2cccc2)cc1OCC,2.5,-1,-4.3*,-17,-1,-0.28
Cc1cccc2c(=O)oc(-c3ccc4c(c3)C(=O)N(CC3CCCO3)C4=O)nc12 (configuration not stated),-0.16,1,nt,nt,nt,nt
CCOc1ccccc1N(CC(=O)N1CCCCCC1)S(C)(=O)=O,-3.8*,-6,0.059,nt,nt,-0.92
O=C(NCc1ccccc1)C1=C[C@H](C2CCCCC2)C[C@H](OCCCCO)O1,nt,nt,2.1*,nt,nt,nt
Cc1cc(S(=O)(=O)Nc2ccc(F)cc2)c(C)s1,nt,1,-0.2,-8,-4,-0.81
COCCn1nnnc1C(c1ccc(OC)cc1)N1CCN(c2ccccc2F)CC1 (configuration not stated),0.011,-4,-0.017,nt,nt,-3.5*
O=C(O)CCCCCn1c(O)c(C=C2N=c3ccccc3=N2)sc1=S,nt,nt,nt,69*,0,nt
Cc1ccc(C)c(N2CCN(C(=O)CNS(=O)(=O)c3cccs3)CC2)c1,nt,-2,1.7*,4,1,0.69
Cc1cc(N)n2ncc(-c3ccccc3)c2n1,1.5,5,0.52,0,-2,-0.45
CN(C)S(=O)(=O)c1cccc2nsnc12,0.0027,2,-2*,-7,-1,0.61
Cc1nn(-c2ccccc2)c(C)c1C(=O)OC/C(O)=C(\C#N)c1nc2ccccc2[nH]1,-2.1,-1,-7.9*,43,12,-0.1
COc1ccc(-c2cc(C(F)(F)F)n3nc(C(=O)NCc4ccco4)cc3n2)cc1,0.055,-4,1,-7,-4,-0.64
Cc1nc2cc(NS(=O)(=O)c3c(C)c(C)cc(C)c3C)ccc2s1,nt,2,1.8,nt,nt,-3.8*
COc1ccc(-c2nc(N)ncc2Oc2ccccc2Br)c(O)c1,14*,18,-0.29,4,-1,-2.7

# From PubChem
